GLP1R cytotox = cytotoxic in the GLP-1 receptor inverse agonist counter-screen | 0.13% of 410,000 active | HEK293 cAMP-luciferase reporter cells, luminescence, 24 h | Potency, µM (highest dose often 38.3 µM), for the others: at the highest dose activity change, negative = inhibition, most hits filed as inhibitors;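 further: loss of luciferase light is scored as toxicity; on the % scale 0 is the no-effect control and ±100 the full control effect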
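A 23 nL compound transfer followed 12 hours of cell culture at 37 deg C; exposure then lasted 24 hr. Luciferase assay detection reagent was dispensed and plates read for luminescence after a 12 min room-temperature wait.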
BRCA1 expr up = increases BRCA1 expression | MCF7-BRCA1-FFLuc reporter, luminescence, 48 h; response scale: scaled: vehicle 0%, 10 µM genistein 100% | Potency, µM (highest dose often 46.1 µM), inactives show top-dose activation, most hits filed as activators | 1.1% of 380,000 active; further: nearly all actives have a fitted effect of over 80% in size
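Using MCF7 cells harboring a BRCA1 firefly luciferase reporter, plated 2 h before compound pinning, the screen measured luminescence after 48 h incubation. Responses were normalized to DMSO and 10 microM genistein, then fitted for concentration-effect.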
Mito fusion act = inhibitors of mitochondrial division or activators of mitochondrial fusion; S. cerevisiae fusion-defective mutant growth rescue, CellTiterGlo 48 h; Potency, µM (titrated, usually from 46.1 µM), for the others: at the highest dose growth rescue (activation), actives largely listed as activators; 0.23% of 320,000 active; further: % of control where 0% means no effect; nearly all actives have a fitted effect of over 45% in size
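S. cerevisiae fusion-defective temperature-sensitive mutants (e.g. fzo1-1, mgm1-5) grown 48 h at 37C in YPEG (ethanol/glycerol non-fermentable) medium with 23 nl compound per well; growth rescue read as CellTiterGlo luminescence.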
GLP-1R agonist = agonists of human GLP-1 receptor. HEK293 GLP-1R CRE-luciferase, luminescence, 4-6 h; cells express a hypersensitive GLP-1R form. 0.007% of 380,000 active. P43220. Potency, µM (doses to about 45.6 µM), for the others: top-dose activation, usual class: activators. AID 624172; further: % of control where 0% means no effect
Target sequence (P43220 whole entry, looked up): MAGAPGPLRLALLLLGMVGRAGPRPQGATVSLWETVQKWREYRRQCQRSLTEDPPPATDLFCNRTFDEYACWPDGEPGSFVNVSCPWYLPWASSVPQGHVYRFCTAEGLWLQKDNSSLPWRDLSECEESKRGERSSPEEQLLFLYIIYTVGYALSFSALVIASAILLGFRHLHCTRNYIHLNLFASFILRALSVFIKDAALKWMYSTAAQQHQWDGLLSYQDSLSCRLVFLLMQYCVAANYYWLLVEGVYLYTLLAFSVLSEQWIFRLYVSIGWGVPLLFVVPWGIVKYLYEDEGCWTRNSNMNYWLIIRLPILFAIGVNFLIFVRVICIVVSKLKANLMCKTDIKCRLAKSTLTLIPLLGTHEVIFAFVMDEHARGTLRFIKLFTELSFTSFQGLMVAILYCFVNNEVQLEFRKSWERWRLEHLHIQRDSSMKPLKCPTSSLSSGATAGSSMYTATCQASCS
GLP-1R inv ag = acts as inverse agonist at human GLP-1 receptor; Potency, µM (top dose mostly 38.3 µM), for the others: top-dose activity change, negative = inhibition, most hits filed as inhibitors; 1.6% of 410,000 active; P43220; HEK293 GLP-1R CRE-luciferase, luminescence, 24 h; GLP-1R form is constitutively active; further: on the % scale 0 is the no-effect control and ±100 the full control effect; nearly all actives have a fitted effect of over 55% in size
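HEK293 cells stably co-expressing a cAMP-responsive luciferase reporter and constitutively active GLP-1R were seeded, incubated 12 h, then exposed to compounds for 24 h at 37 C. Luminescence was read 12 min after detection reagent; inverse agonists lower signal.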
Starred values were filed as active, the others as inactive; u = inconclusive; x = not tested or not shown; [ ] = remark or other dose. Rows were chosen to be rich in hits. Some 2.8% of all compounds tested hit in one or more screens of this group. The call rests on the fitted dose curve; in most records, active means well fitted curve in the direction sought with a large enough effect; inconclusive means small, poorly fitted or top-dose-only effect, or another doubt; inactive means no such curve, though single readings can be large; an effect the other way counts as inactive or inconclusive. Potency means the concentration at half of the fitted maximal effect.

SMILES	GLP1R cytotox	BRCA1 expr up	Mito fusion act	GLP-1R agonist	GLP-1R inv ag
CCC(C)NC(=O)Cn1ncc2c([nH]c3ccc(C)cc32)c1=O (centres undefined)	-2.1%	x	x	x	6.1%
CC(=O)Nc1ccc(S(=O)(=O)N2CCN(Cc3ccncc3)CC2)cc1	10.5%	0.3%	0.3%	2.8%	3.2%
CCCCCC(=O)NC(=S)Nc1cccc(-c2nc3ncccc3o2)c1	18.5%	0.0%	-5.0%	12.3%	18.3%
CCN(CC)CCN(C(=O)c1cc2ccccc2cc1OC)c1nc2ccc(F)cc2s1	-25.8%	3.2%	-34.6%	-6.1%	5.01µM*
CCCCSCCCNC(=S)Nc1ccccc1C	u	-9.4%	7.1%	14.3%	u
Cc1occc1C(=O)NNC(=O)c1nn(C)c(=O)c2ccccc12	-8.1%	-16.5%	-0.1%	8.9%	15.0%
C=C(C)C(=O)OCC(=O)NCc1ccccc1	11.2µM*	5.0%	-3.6%	-0.5%	u
COc1ccc2nc(NC(=S)NC(=O)c3ccco3)sc2c1	-19.4%	5.01µM*	7.3%	1.1%	u
O=C(CSc1ncnc2c1nnn2Cc1ccc(F)cc1)NCC1CCCO1 (centres undefined)	u	-5.1%	-0.6%	-0.2%	12.6µM*
COc1ccc([N+](=O)[O-])cc1NC(=S)NC(NC(=O)C(c1ccccc1)c1ccccc1)C(Cl)(Cl)Cl (centres undefined)	u	-87.2%	-0.8%	-13.5%	2.51µM*
Cn1c(SCC(=O)NCc2cccs2)nnc1-c1cccs1	-11.1%	0.1%	-0.7%	13.9%	11.9%
Cc1ccc2c(c1)c1c(n2CC(O)CN2CCCCCC2)CCCC1 (centres undefined)	u	-37.7%	-24.7%	3.5%	u
CN1CCN(NS(=O)(=O)c2ccc(Cl)s2)CC1	31.4%	1.8%	-2.4%	0.3%	27.1%
Cc1nc2nc(NC(=O)c3cccc(Cl)c3)[nH]n2c(=O)c1Cc1ccccc1	0.1%	x	x	x	0.6%
O=C(NCCc1ccc(O)cc1)c1ccc(Cl)cc1	-11.5%	u	-0.8%	-0.1%	-12.3%
O=C1OC(c2ccccc2)=C/C1=C/N1CCCCC1	u	3.98µM*	-1.8%	-1.8%	-1.7%
CC(C)Cc1nnc(NC(=O)CS(=O)(=O)Cc2ccccc2)s1	0.2%	0.9%	20.6%	-3.7%	-0.9%
CC(=O)c1cccc(Oc2cc(NN3CCCCC3)c([N+](=O)[O-])cc2[N+](=O)[O-])c1	u	0.0%	2.7%	17.9%	10µM*
COc1cc(CN(C(=O)Nc2ccccc2)c2ccccn2)cc(OC)c1OC	-3.5%	-0.2%	x	x	1.2%
CSC(=S)N/N=C/c1ccc(Br)cc1	11.2µM*	-5.0%	-3.7%	-6.0%	u
COc1cc(NS(=O)(=O)c2cc(C)ccc2OC)c(OC)cc1Cl	-0.5%	-36.5%	2.8%	0.8%	-41.7%
O=C(NCc1ccc(Cl)cc1)c1ccc2c(c1)N(Cc1ccccc1F)C(=O)c1ccccc1S2=O (centres undefined)	-9.0%	-39.0%	x	-3.2%	u
Cc1ccc2oc(C(=O)N(Cc3ccccc3)C3CCS(=O)(=O)C3)c(C)c2c1 (centres undefined)	-20.8%	-0.3%	10.5%	21.5%	u
C=CC[C@]12CC=CC(=O)[C@@]1(O)O[C@H](c1ccc(OC)c(OC)c1)[C@H]2C	-25.1%	-50.6%	x	-0.3%	11.2µM*
Cc1ccc(-c2c(C(=O)N/N=C/c3c[nH]c4ccccc34)nnn2-c2nonc2N)cc1	-4.8%	-78.0%	1.9%	-4.2%	3.16µM*
SMILES	GLP1R cytotox	BRCA1 expr up	Mito fusion act	GLP-1R agonist	GLP-1R inv ag
CCN(CC)c1ccc(NC(=O)c2c(C)nn(-c3ccc(F)cc3)c2-n2cccc2)c(C)c1	-9.3%	-26.6%	x	0.7%	5.01µM*
CCCCC(O)(c1ccccc1)C(CN1CCOCC1)c1ccccc1 (centres undefined)	-1.2%	-2.7%	6.3%	2.3%	10µM*
Cc1ccc2c(c1)NC(=O)c1cccnc1N2	-4.9%	4.47µM*	0.2%	18.9%	68.0%
CN(C)Cc1cc(C(F)(F)F)ccc1C(O)(c1ccccc1)c1ccccc1	u	-38.4%	x	-8.4%	8.91µM*
COC(=O)c1ccc(NC(=O)CN(c2ccc(OC)cc2)S(C)(=O)=O)cc1	11.9%	11.2µM*	-0.3%	16.8%	0.0%
CC(C)c1nnc(NC(=O)COc2ccccc2[N+](=O)[O-])s1	-6.4%	10µM*	2.2%	12.0%	2.1%
CCOc1cc(CNCc2cccs2)cc(Br)c1OCC	-9.8%	-18.8%	-9.2%	13.7%	10µM*
CNC(=S)N1N=C(c2ccc(C)cc2)CC1c1ccc(OC)cc1 (centres undefined)	-4.4%	13.7%	-3.1%	-2.6%	10µM*
CC(NC(=O)Nc1nccs1)(C(F)(F)F)C(F)(F)F	2.5%	-1.6%	1.4%	-4.7%	u
CCOc1ccc(/C=N/n2cnnc2)cc1	0.4%	1.8%	-3.1%	-4.8%	1.9%
CCCC(C)(C)C(=O)N1CCC1(C)C(=O)NS(=O)(=O)c1ccccc1Cl (centres undefined)	6.0%	13.8%	x	-4.0%	21.5%
C=CC[C@H](CC(=O)NCCO)C(=O)N[C@@H](C)COC(=O)[C@H](CC=C)CC(=O)OC(C)(C)C	2.3%	1.4%	x	0.8%	4.7%
CCCN(CCC)C(=O)c1oc2ccccc2c1NC(=O)Cc1cccc(OC)c1	-6.1%	0.6%	19.6%	11.3%	7.94µM*
N#C/C(=C\C1CC2C=CC1C2)c1nc2ccccc2[nH]1 (centres undefined)	1.0%	-39.6%	0.7%	4.9%	-3.0%
Cn1cc(CN2CCCC(C(=O)Nc3cccc(-n4cccn4)c3)C2)cn1 (centres undefined)	-5.0%	-16.9%	0.5%	-0.6%	-24.4%
FC(F)(F)c1cccc(NC(=S)Nc2ccc(Cl)c(Cl)c2)c1	-28.9%	-87.3%	-16.6%	0.4%	u
Cc1ccc(NC(=S)NCCSc2ccc(Cl)cc2)c(C)c1	u	-35.0%	27.1%	-1.8%	10µM*
COc1ccc(/C=C/C(=O)NNc2c(F)c(F)cc(F)c2F)cc1OC	-1.0%	-25.1%	-2.3%	12.6%	14.8%
Cn1cccc1C(=O)C(=O)Nc1ccc(Cl)cc1	-4.0%	4.47µM*	4.1%	-12.7%	u
Cc1nn2c(N3CCN(C)CC3)cc(C(C)(C)C)nc2c1-c1ccccc1	u	-79.2%	-25.7%	u	7.08µM*
COc1cccc(C(=O)N=c2sc3cc(S(C)(=O)=O)ccc3n2C)c1	3.5%	6.31µM*	-5.1%	20.8%	82.9%
Fc1cccc(CSc2ncnc3c2oc2ccccc23)c1	4.3%	0.3%	-4.1%	8.3%	1.5%
COc1cc(/C=N/NS(=O)(=O)c2ccc3ccccc3c2)ccc1OCc1ccc(C(=O)O)cc1	5.2%	u	-2.0%	-8.7%	2.51µM*
COc1ccc(C2CC(=O)C3=C(C2)Nc2ccccc2N(C(=O)C2CC2)C3c2cccnc2)cc1OC (centres undefined)	4.7%	0.0%	3.2%	-0.9%	0.0%
O=C(c1cc(-c2ccccc2)nc2ccccc12)N1CCc2ccccc2C1	-19.3%	-38.2%	10.7%	-12.2%	11.2µM*
Cc1cccc(C)c1NC(=O)C1c2ccccc2OCC(=O)N1CCCN1CCOCC1 (centres undefined)	4.0%	16.1%	x	-4.0%	21.8%

Screening data: PubChem, National Center for Advancing Translational Sciences (NCATS)
